Results taken from PubChem BioAssay AID1063 (University of Pittsburgh Molecular Library Screening Center, 2008).
In all, about 200,000 compounds went through this assay and about 18,000 (9%) were called active. This is one part of a sample in which actives are shown more often than they occur. No stated cut-off is given here; in the data, active means inhibition above about 50%; inactive means the rest.

Assay: Leishmania major promastigote growth inhibition, primary screen (AID 1063);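 further: promastigotes grown with compound for 44 hours at 28 °C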
Details: Leishmania major promastigotes, resazurin fluorescence viability; at 10 µM; active compounds read high

SMILES | inhibition
COc1ccc(C(=O)NC(Cc2ccc(OC(=O)c3ccc(OC)cc3)cc2)C(=O)O)cc1 (configuration not stated) | -3.89% (inactive)
CC(=O)Nc1ccc(OCC(=O)NCc2ccc(C)cc2)cc1 | -6.13% (inactive)
Cc1ccc(N2C(=O)C3CC3C2=O)cc1 (configuration not stated) | -5.37% (inactive)
C=CCn1nc(-c2ccccc2)c2c(C)onc2c1=O | 2.35% (inactive)
COc1ccc(N2C(=O)CC(Sc3n[nH]c(-c4ccc(C)cc4)n3)C2=O)cc1 (configuration not stated) | -3.19% (inactive)
CN(CC(=O)NCCc1ccccn1)S(=O)(=O)c1ccc(Cl)cc1 | 6.18% (inactive)
Nc1nonc1-n1nnc(C(=O)N/N=C/c2cc(Br)ccc2O)c1CSC1=NCCS1 | 50.8% (active)
COc1ccccc1N(CC(=O)N1CCCCC1)S(=O)(=O)c1ccccc1 | -2.25% (inactive)
OCCC1CN(Cc2ccc3nsnc3c2)CCN1C1CCCCC1 (configuration not stated) | 13.5% (inactive)
COc1ccccc1N1CCN(CCCCOc2ccc(F)cc2)CC1 | -5.52% (inactive)
CCC(c1nnnn1Cc1ccco1)N(Cc1cc2cc(OC)ccc2[nH]c1=O)C1CCCCC1 (configuration not stated) | 49.5% (inactive)
CCCN(CCC)CCNC(=O)c1cc2c(C)nc3ccccc3c2o1 | 56.9% (active)
O=C(Nc1ccc(F)cc1)N1CCCC(c2nc3c(nnn3Cc3ccccc3Cl)c(=O)[nH]2)C1 (configuration not stated) | -7.44% (inactive)
N#Cc1nc(COc2ccc(-c3ccccc3)cc2)oc1NCc1cccnc1 | 7.49% (inactive)
O=C1CC(c2c(F)cccc2Cl)C(n2cncn2)C(O)=C1C1NCCc2ccccc21 (configuration not stated) | -6.44% (inactive)
O=S(=O)(c1ccc(-c2ccccc2)cc1)N1CCCC1 | -7.57% (inactive)
O=C(CNCc1ccc(Cl)cc1)Nc1cccc(C(=O)O)c1 | 1.28% (inactive)
O=C(COC(=O)c1ccc(Cl)nc1)NCc1cccs1 | -8.06% (inactive)
O=C(CN1CCN(c2nc(-c3ccccc3)cs2)CC1)NCc1ccc2c(c1)OCO2 | 1.96% (inactive)
O=C(NC(=S)Nc1cccc(-c2ccc(CO)o2)c1)c1cccs1 | -1.96% (inactive)
COc1ccccc1N1CCN(C(=O)c2cc3c(-c4ccc(Cl)cc4)nn(C)c3s2)CC1 | 60.4% (active)
O=C(Nc1ccnc(-c2ccncc2)n1)c1cccs1 | 1.21% (inactive)
CCOC(=O)C1(S(=O)(=O)c2ccc(Cl)cc2)CCN(Cc2ccccc2)CC1 | 29.3% (inactive)
NC1=NC2(CCCCC2)N(c2ccc(F)cc2F)C(N)=N1 | -5.15% (inactive)
CCOc1ccccc1Oc1cn[nH]c1-c1ccc(OC)cc1O | 50.6% (active)
COc1ccc(CCN=C2SCC(=O)N2Cc2ccccc2)cc1OC | 20.8% (inactive)
S=C(NCCc1ccccc1)NCc1ccccc1Cl | -3.26% (inactive)
